The whole screen tested about 5,500 compounds, of which about 2,000 (36%) were called active. Roughly 18% stayed inconclusive and do not appear here. Rule as the data show it: active = normalized growth mostly below about 0.91 (no sharp cut-off); inconclusive = no clear call, values can overlap the other calls; inactive = mostly above about 0.92. The list shows a part of the results.
Assay: chemical genetic growth profiling, strain panel (AID 1159580);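 also: tested at 20 µM; growth read once vehicle control cultures reached saturation at 30 °C; 1 = growth at the plate median or of vehicle wells; lower values mean less growth of the strain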
Conditions: S. cerevisiae deletion strains, growth OD
[1] = locus YAR019C, strain CDC15, active compounds read low
[2] = locus YBL105C, strain PKC1, active compounds read low
[3] = locus YBR135W, strain CKS1, active compounds read low
[4] = locus YBR136W, strain MEC1, active compounds read low
[5] = locus YBR160W, strain CDC28, active compounds read low
[6] = locus YDL017W, strain CDC7, active compounds read low
[7] = locus YDL028C, strain MPS1, active compounds read low
[8] = locus YDL101C, strain DUN1, active compounds read low
[9] = locus YDL108W, strain KIN28, active compounds read low
[10] = locus YDL132W, strain cdc53, active compounds read low
[11] = locus YDL214C, strain PRR2, active compounds read low
[12] = locus YDR052C, strain DBF4, active compounds read low
[13] = locus YDR054C, strain cdc34, active compounds read low
[14] = locus YDR226W, strain ADK1, active compounds read low
[15] = locus YDR477W, strain SNF1, active compounds read low
[16] = locus YER123W, strain YCK3, active compounds read low
[17] = locus YER133W, strain GLC7, active compounds read low
[18] = locus YFL009W, strain cdc4, active compounds read low
[19] = locus YFL029C, strain CAK1, active compounds read low
[20] = locus YFR003C, strain YPI1, active compounds read low
[21] = locus YFR019W, strain FAB1, active compounds read low
[22] = locus YFR028C, strain CDC14, active compounds read low
[23] = locus YGR040W, strain KSS1, active compounds read low
[24] = locus YGR052W, strain FMP48, active compounds read low
[25] = locus YGR092W, strain DBF2, active compounds read low
[26] = locus YHR030C, strain SLT2, active compounds read low
[27] = locus YHR079C, strain IRE1, active compounds read low
[28] = locus YHR082C, strain KSP1, active compounds read low
[29] = locus YHR205W, strain SCH9, active compounds read low
[30] = locus YIL147C, strain SLN1, active compounds read low
[31] = locus YJL095W, strain BCK1, active compounds read low
[32] = locus YJL128C, strain PBS2, active compounds read low
[33] = locus YJL157C, strain FAR1, active compounds read low
[34] = locus YJR016C, strain ILV3, active compounds read low
[35] = locus YJR066W, strain TOR1 (second series), active compounds read low
[36] = locus YJR066W, strain TOR1, active compounds read low
[37] = locus YKL048C, strain ELM1, active compounds read low
[38] = locus YKL067W, strain YNK1, active compounds read low
[39] = locus YKL101W, strain HSL1, active compounds read low
[40] = locus YKL193C, strain SDS22, active compounds read low
[41] = locus YKL203C, strain TOR2, active compounds read low
[42] = locus YLR113W, strain HOG1, active compounds read low
[43] = locus YLR133W, strain CKI1, active compounds read low
[44] = locus YLR403W, strain SFP1, active compounds read low
[45] = locus YML070W, strain DAK1, active compounds read low
[46] = locus YMR001C, strain CDC5, active compounds read low
[47] = locus YMR205C, strain PFK2 (second series), active compounds read low
[48] = locus YMR277W, strain FCP1, active compounds read low
[49] = locus YNL006W, strain LST8, active compounds read low
[50] = locus YNL020C, strain ARK1, active compounds read low
[51] = locus YNL161W, strain CBK1, active compounds read low
[52] = locus YNL183C, strain NPR1, active compounds read low
[53] = locus YNL207W, strain RIO2, active compounds read low
[54] = locus YNL222W, strain SSU72, active compounds read low
[55] = locus YNL307C, strain MCK1 (second series), active compounds read low
[56] = locus YOL078W, strain AVO1, active compounds read low
[57] = locus YOL136C, strain PFK27, active compounds read low
[58] = locus YOR061W, strain CKA2, active compounds read low
[59] = locus YOR119C, strain RIO1, active compounds read low
[60] = locus YOR231W, strain MKK1, active compounds read low
[61] = locus YOR329C, strain SCD5, active compounds read low
[62] = locus YPL031C, strain PHO85, active compounds read low
[63] = locus YPL153C, strain RAD53, active compounds read low
[64] = locus YPL204W, strain HRR25, active compounds read low
[65] = locus YPL209C, strain IPL1, active compounds read low
[66] = locus YPL256C, strain CLN2, active compounds read low
[67] = locus YPR025C, strain CCL1, active compounds read low
[68] = locus YPR106W, strain ISR1, active compounds read low
[69] = locus YPR111W, strain DBF20, active compounds read low
[70] = strain NNK1, active compounds read low
[71] = strain TSCII, active compounds read low

Measured: normalized growth

Cc1nc(-c2ccccn2)nc(N(C)Cc2ccccc2)c1Cl
inactive: [1] 0.951 | [2] 0.961 | [3] 0.967 | [4] 0.955 | [5] 0.968 | [6] 0.962 | [7] 0.956 | [8] 0.962 | [9] 0.951 | [10] 0.961 | [11] 0.997 | [12] 0.965 | [13] 0.948 | [14] 0.956 | [15] 0.971 | [16] 0.93 | [17] 0.975 | [18] 0.953 | [19] 0.94 | [20] 0.963 | [21] 1 | [22] 0.976 | [23] 0.964 | [24] 1.04 | [25] 0.863 | [26] 0.932 | [27] 0.95 | [28] 0.998 | [29] 0.954 | [30] 0.952 | [31] 0.966 | [32] 0.973 | [33] 0.972 | [34] 0.969 | [35] 0.958 | [36] 0.952 | [37] 0.982 | [38] 0.97 | [39] 0.945 | [40] 0.96 | [41] 1.01 | [42] 1 | [43] 0.968 | [44] 0.959 | [45] 0.966 | [46] 0.956 | [47] 0.981 | [48] 0.964 | [49] 0.975 | [50] 0.973 | [51] 0.964 | [52] 1 | [53] 0.959 | [54] 0.96 | [55] 0.922 | [56] 0.96 | [57] 0.963 | [58] 0.941 | [59] 0.991 | [60] 0.994 | [61] 0.955 | [62] 0.952 | [63] 0.943 | [64] 0.938 | [65] 0.958 | [66] 0.985 | [67] 0.963 | [68] 0.974 | [69] 0.976 | [70] 0.979 | [71] 0.953

Cc1nc(-c2ccccn2)nc(SCc2ccccc2)c1Cl
inactive: [1] 0.946 | [2] 0.945 | [3] 0.941 | [4] 0.94 | [5] 0.954 | [6] 0.949 | [7] 0.939 | [8] 0.942 | [9] 0.94 | [10] 0.93 | [11] 0.844 | [12] 0.94 | [13] 0.922 | [14] 0.942 | [15] 0.849 | [16] 0.747 | [17] 0.826 | [18] 0.935 | [19] 0.935 | [20] 0.943 | [21] 0.887 | [22] 0.94 | [23] 0.829 | [24] 0.853 | [25] 0.705 | [27] 0.766 | [28] 0.849 | [29] 0.86 | [30] 0.935 | [31] 0.862 | [32] 0.927 | [33] 0.798 | [34] 0.936 | [35] 0.786 | [36] 0.792 | [37] 0.96 | [38] 0.849 | [39] 0.875 | [40] 0.937 | [41] 0.869 | [43] 0.876 | [44] 0.772 | [45] 0.816 | [46] 0.942 | [47] 0.864 | [48] 0.941 | [49] 0.94 | [50] 0.827 | [51] 0.942 | [52] 0.826 | [53] 0.921 | [54] 0.943 | [55] 0.807 | [56] 0.938 | [57] 0.834 | [58] 0.815 | [59] 0.843 | [60] 0.819 | [61] 0.946 | [62] 0.791 | [63] 0.793 | [64] 0.834 | [65] 0.952 | [66] 0.934 | [67] 0.942 | [68] 0.95 | [69] 0.955 | [70] 0.945 | [71] 0.933
active: [26] 0.843 | [42] 0.802
